Results published in ChEMBL document CHEMBL1961873, “Compounds: GSK PKIS; Assays: Nanosyn kinase panel” (2012).

Key:
[1] = target: T1, Serine/threonine-protein kinase D2 (Homo sapiens) (UniProt Q9BZL6); settings: at 1 µM;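 note: mean value of PRKD2 inhibition, from the GSK PKIS screening panel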
T1 sequence (whole entry): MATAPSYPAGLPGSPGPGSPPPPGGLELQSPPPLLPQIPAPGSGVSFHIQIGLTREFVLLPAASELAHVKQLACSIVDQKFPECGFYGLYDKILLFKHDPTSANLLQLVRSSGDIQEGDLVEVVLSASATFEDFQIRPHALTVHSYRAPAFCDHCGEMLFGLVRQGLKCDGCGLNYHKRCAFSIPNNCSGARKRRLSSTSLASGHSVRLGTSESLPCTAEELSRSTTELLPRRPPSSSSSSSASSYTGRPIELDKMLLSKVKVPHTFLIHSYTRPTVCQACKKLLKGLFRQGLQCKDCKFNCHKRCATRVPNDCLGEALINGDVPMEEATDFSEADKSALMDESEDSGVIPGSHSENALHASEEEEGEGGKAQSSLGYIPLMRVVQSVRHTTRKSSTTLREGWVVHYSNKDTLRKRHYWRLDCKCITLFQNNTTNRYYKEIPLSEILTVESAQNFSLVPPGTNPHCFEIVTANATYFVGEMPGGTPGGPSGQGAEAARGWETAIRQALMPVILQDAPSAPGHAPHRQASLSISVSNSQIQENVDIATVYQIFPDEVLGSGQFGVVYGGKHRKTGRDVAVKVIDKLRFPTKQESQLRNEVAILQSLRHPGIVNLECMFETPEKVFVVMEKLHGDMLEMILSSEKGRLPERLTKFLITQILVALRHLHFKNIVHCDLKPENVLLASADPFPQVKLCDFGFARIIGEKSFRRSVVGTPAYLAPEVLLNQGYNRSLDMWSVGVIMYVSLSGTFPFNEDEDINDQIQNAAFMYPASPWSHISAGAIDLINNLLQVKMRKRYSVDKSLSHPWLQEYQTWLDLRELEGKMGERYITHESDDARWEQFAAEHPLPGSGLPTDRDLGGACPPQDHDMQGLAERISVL

[2] = target: T2, Serine/threonine-protein kinase D3 (Homo sapiens) (UniProt O94806); settings: at 0.1 µM
T2 sequence (whole entry): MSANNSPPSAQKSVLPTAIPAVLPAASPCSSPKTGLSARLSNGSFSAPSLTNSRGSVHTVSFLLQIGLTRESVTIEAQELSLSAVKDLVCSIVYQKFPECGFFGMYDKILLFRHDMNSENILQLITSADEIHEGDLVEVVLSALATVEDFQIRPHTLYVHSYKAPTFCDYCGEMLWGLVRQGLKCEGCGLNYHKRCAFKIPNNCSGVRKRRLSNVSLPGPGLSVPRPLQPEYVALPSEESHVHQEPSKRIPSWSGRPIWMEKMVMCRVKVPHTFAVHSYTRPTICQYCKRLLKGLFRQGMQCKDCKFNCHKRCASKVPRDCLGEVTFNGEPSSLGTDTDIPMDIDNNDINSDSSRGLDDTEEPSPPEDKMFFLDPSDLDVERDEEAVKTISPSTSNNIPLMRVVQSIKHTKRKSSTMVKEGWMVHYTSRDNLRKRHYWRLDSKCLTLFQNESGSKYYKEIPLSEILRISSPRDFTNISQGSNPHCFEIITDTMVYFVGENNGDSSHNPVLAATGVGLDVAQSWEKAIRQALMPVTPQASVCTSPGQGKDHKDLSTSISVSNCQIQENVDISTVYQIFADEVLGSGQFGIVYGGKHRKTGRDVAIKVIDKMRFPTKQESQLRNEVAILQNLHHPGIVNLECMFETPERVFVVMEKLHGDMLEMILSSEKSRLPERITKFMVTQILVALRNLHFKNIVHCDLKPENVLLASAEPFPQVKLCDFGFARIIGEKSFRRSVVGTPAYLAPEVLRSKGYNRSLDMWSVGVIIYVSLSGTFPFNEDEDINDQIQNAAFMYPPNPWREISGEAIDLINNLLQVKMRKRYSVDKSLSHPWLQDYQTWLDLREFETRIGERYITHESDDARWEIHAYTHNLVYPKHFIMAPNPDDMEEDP

[3] = target: T2, Serine/threonine-protein kinase D3 (Homo sapiens); settings: at 1 µM
[4] = target: T3, cGMP-dependent protein kinase 1 (Homo sapiens) (UniProt Q13976); settings: at 0.1 µM
T3 sequence (whole entry): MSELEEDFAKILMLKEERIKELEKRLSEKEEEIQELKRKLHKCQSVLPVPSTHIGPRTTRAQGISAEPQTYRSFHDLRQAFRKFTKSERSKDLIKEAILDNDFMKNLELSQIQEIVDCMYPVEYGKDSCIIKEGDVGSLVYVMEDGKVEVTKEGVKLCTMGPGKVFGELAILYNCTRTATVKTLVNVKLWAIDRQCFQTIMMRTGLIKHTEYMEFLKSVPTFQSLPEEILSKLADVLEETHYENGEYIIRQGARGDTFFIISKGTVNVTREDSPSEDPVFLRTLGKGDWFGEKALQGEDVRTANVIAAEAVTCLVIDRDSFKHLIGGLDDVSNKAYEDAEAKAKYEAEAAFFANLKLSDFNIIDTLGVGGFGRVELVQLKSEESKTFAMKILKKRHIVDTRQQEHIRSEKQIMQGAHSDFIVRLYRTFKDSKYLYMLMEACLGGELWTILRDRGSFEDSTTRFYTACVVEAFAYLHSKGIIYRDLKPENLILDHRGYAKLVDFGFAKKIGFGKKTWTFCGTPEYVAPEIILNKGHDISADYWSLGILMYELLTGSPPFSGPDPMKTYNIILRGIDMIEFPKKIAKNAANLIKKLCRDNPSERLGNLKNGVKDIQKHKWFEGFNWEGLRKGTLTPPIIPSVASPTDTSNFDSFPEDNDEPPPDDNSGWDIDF

[5] = target: T3, cGMP-dependent protein kinase 1 (Homo sapiens); settings: at 1 µM
[6] = target: T4, cGMP-dependent protein kinase 2 (Homo sapiens) (UniProt Q13237); settings: at 0.1 µM
T4 sequence (whole entry): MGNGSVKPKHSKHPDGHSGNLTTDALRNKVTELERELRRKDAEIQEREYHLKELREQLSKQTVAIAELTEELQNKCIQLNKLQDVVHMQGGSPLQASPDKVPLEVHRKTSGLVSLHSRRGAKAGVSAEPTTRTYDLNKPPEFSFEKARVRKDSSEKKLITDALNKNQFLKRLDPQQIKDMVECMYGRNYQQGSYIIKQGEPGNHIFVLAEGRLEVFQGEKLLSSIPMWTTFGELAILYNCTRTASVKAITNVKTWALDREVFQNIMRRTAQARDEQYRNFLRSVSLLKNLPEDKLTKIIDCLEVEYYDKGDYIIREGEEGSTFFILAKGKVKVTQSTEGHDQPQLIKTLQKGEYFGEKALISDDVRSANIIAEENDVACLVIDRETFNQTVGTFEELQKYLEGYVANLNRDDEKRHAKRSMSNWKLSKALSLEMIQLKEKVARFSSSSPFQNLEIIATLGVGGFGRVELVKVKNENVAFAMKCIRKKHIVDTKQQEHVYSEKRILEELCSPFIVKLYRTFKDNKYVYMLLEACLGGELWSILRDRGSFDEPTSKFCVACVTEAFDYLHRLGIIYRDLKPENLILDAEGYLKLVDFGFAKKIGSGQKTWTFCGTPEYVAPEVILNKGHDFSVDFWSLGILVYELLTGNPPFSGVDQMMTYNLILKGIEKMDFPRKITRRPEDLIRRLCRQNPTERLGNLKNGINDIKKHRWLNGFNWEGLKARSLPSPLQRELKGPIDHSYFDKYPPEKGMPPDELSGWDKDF

[7] = target: T4, cGMP-dependent protein kinase 2 (Homo sapiens); settings: at 1 µM
[8] = target: T5, cAMP-dependent protein kinase catalytic subunit PRKX (Homo sapiens) (UniProt P51817); settings: at 0.1 µM
T5 sequence (whole entry): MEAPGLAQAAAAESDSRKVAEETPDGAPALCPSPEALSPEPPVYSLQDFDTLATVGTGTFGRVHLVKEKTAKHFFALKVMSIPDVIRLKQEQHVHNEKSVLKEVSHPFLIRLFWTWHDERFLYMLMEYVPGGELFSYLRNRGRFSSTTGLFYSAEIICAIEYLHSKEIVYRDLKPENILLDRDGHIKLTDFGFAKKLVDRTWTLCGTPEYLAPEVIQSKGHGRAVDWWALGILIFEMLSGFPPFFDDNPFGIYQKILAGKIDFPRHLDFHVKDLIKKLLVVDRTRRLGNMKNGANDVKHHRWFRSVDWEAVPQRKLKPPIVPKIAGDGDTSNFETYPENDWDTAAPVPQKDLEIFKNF

[9] = target: T5, cAMP-dependent protein kinase catalytic subunit PRKX (Homo sapiens); settings: at 1 µM
[10] = target: Rho-associated protein kinase 1 (Homo sapiens) (UniProt Q13464); settings: at 0.1 µM
[11] = target: Rho-associated protein kinase 1 (Homo sapiens) (UniProt Q13464); settings: at 1 µM
[12] = target: Rho-associated protein kinase 2 (Homo sapiens) (UniProt O75116); settings: at 0.1 µM
[13] = target: Rho-associated protein kinase 2 (Homo sapiens) (UniProt O75116); settings: at 1 µM
[14] = target: Ribosomal protein S6 kinase alpha-1 (Homo sapiens) (UniProt Q15418); settings: at 0.1 µM
[15] = target: Ribosomal protein S6 kinase alpha-1 (Homo sapiens) (UniProt Q15418); settings: at 1 µM
[16] = target: Ribosomal protein S6 kinase alpha-3 (Homo sapiens) (UniProt P51812); settings: at 0.1 µM
[17] = target: Ribosomal protein S6 kinase alpha-3 (Homo sapiens) (UniProt P51812); settings: at 1 µM
[18] = target: Ribosomal protein S6 kinase alpha-2 (Homo sapiens) (UniProt Q15349); settings: at 0.1 µM
[19] = target: Ribosomal protein S6 kinase alpha-2 (Homo sapiens) (UniProt Q15349); settings: at 1 µM
[20] = target: Ribosomal protein S6 kinase alpha-6 (Homo sapiens) (UniProt Q9UK32); settings: at 0.1 µM;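 note: reported value is the mean inhibition of RSK4, from the GSK PKIS kinase inhibitor screen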

Sequence of Ribosomal protein S6 kinase alpha-3 (Homo sapiens) (P51812 whole entry): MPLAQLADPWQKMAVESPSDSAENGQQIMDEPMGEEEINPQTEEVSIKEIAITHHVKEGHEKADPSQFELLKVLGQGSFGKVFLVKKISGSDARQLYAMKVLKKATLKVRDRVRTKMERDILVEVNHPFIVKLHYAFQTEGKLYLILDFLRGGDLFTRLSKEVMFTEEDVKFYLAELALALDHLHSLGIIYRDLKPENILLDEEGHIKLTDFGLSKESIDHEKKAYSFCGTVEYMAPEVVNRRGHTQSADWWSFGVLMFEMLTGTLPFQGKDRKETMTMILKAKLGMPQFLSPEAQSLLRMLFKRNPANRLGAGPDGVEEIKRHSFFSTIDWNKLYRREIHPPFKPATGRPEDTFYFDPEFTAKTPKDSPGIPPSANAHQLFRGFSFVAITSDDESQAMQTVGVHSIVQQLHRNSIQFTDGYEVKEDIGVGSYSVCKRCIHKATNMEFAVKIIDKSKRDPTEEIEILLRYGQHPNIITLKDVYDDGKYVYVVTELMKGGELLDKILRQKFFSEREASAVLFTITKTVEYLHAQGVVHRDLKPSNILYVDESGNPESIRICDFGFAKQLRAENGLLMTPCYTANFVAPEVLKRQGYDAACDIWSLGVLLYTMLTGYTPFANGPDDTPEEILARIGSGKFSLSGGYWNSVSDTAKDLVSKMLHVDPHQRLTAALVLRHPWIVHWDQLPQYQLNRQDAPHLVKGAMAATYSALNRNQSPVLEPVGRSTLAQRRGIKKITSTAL
Sequence of Rho-associated protein kinase 2 (Homo sapiens) (O75116 whole entry, looked up): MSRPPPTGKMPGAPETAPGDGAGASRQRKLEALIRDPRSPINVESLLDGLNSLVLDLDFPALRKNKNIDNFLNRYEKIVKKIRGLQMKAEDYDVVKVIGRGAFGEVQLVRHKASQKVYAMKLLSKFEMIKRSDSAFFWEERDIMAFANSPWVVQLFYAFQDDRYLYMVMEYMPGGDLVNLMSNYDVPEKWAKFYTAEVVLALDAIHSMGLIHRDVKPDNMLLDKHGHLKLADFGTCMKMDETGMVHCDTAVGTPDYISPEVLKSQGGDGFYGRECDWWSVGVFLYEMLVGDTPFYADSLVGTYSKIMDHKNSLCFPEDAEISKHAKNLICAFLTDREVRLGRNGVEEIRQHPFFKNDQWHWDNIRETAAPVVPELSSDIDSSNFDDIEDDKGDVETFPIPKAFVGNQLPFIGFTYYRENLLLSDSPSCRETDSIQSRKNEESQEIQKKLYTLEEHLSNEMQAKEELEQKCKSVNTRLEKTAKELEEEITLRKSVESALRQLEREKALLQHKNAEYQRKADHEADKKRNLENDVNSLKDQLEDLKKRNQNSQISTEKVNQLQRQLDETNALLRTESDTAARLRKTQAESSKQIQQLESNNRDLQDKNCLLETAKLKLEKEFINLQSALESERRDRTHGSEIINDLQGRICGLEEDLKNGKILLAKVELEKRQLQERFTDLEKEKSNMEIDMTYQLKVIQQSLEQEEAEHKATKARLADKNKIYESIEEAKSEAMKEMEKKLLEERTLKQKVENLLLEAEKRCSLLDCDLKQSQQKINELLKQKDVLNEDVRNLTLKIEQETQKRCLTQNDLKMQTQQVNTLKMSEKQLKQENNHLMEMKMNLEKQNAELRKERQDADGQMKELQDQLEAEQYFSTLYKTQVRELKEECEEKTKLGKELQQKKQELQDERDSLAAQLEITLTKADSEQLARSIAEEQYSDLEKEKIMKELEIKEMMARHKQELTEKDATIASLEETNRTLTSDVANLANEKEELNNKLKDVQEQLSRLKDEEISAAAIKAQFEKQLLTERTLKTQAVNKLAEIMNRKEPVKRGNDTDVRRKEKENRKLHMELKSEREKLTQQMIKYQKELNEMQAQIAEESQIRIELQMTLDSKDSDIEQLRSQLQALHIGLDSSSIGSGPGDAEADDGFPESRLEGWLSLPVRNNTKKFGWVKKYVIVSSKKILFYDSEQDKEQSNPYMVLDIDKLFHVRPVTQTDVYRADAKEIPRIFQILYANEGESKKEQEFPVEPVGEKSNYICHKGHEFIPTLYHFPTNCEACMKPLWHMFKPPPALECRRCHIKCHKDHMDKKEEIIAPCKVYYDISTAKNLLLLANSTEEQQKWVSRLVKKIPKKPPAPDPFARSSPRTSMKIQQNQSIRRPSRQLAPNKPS
Sequence of Ribosomal protein S6 kinase alpha-1 (Homo sapiens) (Q15418 whole entry): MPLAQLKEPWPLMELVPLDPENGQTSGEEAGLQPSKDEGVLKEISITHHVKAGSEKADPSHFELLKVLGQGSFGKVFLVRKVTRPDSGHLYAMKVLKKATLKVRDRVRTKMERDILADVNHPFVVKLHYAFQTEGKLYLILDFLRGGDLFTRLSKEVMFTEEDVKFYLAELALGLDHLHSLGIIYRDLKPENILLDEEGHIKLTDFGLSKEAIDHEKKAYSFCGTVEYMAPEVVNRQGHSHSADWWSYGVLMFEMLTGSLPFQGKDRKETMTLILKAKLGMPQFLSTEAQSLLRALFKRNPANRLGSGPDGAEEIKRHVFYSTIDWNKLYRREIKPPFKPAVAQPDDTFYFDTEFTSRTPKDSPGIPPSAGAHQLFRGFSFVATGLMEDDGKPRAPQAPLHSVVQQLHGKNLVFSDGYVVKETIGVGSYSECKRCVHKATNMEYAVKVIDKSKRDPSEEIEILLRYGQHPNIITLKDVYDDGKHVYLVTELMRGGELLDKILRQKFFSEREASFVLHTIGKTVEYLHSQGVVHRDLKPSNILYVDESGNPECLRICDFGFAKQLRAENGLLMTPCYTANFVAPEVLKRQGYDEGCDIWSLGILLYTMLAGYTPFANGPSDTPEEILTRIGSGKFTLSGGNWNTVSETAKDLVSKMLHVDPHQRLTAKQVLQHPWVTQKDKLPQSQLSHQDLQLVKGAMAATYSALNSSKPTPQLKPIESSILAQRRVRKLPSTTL
Sequence of Rho-associated protein kinase 1 (Homo sapiens) (Q13464 2-1354 limits assumed): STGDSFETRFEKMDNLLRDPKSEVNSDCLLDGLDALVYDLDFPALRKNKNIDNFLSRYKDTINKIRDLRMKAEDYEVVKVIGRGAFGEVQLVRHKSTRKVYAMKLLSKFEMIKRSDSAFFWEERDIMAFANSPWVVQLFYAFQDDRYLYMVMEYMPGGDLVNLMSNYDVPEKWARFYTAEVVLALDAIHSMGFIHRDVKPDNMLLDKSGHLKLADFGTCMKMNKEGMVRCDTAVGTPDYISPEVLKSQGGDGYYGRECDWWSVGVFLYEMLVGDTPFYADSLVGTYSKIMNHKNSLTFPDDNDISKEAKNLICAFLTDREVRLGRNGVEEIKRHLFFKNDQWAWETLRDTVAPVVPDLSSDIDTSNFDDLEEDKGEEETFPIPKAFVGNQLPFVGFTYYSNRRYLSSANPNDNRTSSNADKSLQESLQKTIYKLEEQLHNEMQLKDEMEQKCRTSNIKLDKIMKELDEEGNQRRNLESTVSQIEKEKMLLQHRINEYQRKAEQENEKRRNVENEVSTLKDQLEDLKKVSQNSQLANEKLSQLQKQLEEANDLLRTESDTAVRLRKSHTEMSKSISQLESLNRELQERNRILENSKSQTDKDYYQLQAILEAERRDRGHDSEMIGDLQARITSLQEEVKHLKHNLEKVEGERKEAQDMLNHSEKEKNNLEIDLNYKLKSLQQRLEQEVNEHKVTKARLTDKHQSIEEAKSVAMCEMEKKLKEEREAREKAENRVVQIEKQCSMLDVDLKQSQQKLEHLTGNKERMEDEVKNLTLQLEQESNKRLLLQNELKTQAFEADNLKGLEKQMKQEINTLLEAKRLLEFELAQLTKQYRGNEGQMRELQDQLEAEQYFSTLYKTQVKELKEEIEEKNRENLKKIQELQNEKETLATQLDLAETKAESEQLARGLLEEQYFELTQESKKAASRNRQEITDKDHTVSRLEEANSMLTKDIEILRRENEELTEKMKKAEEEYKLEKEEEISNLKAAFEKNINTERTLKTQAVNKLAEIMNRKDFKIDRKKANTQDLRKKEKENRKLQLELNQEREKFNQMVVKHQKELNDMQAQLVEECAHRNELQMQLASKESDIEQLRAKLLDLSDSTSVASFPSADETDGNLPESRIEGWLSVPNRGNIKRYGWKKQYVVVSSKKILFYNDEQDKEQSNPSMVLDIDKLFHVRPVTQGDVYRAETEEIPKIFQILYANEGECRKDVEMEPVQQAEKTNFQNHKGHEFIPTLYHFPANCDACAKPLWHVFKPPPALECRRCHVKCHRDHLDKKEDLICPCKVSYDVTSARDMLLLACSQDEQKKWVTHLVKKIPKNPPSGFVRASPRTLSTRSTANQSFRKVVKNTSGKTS
Sequence of Ribosomal protein S6 kinase alpha-2 (Homo sapiens) (Q15349 whole entry): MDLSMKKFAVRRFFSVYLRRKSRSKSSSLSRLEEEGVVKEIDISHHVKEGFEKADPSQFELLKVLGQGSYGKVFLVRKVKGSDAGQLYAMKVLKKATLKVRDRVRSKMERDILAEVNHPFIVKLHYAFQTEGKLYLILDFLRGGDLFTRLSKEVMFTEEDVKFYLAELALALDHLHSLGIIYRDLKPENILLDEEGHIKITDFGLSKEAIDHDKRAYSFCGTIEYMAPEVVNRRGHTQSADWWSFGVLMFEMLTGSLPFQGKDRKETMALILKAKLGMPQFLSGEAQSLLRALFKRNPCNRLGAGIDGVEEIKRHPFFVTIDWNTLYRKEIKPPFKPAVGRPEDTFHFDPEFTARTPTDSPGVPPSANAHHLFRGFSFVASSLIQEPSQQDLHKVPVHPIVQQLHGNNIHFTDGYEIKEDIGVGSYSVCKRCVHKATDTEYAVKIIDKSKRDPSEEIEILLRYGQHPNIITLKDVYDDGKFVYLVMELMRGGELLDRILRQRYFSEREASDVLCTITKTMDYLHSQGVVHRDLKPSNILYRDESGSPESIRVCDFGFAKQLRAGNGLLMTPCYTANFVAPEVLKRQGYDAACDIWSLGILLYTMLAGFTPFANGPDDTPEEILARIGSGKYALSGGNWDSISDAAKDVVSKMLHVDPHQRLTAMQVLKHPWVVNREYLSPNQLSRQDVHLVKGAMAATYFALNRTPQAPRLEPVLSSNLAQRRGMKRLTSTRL

Compound | inhibition [1] [%] | inhibition [2] [%] | inhibition [3] [%] | inhibition [4] [%] | inhibition [5] [%] | inhibition [6] [%] | inhibition [7] [%] | inhibition [8] [%] | inhibition [9] [%] | inhibition [10] [%] | inhibition [11] [%] | inhibition [12] [%] | inhibition [13] [%] | inhibition [14] [%] | inhibition [15] [%] | inhibition [16] [%] | inhibition [17] [%] | inhibition [18] [%] | inhibition [19] [%] | inhibition [20] [%]
CC(=O)Nc1cccc(C#Cc2cncnc2Nc2ccc(OCc3cccc(F)c3)c(Cl)c2)c1 | 3.79 | 2.13 | 2.46 | 3.13 | 3.55 | 2.86 | 1.98 | 1.66 | 1.17 | 1.07 | 0.67 | 0.44 | 0.1 | 0.12 | -1.94 | 0.9 | -0.35 | 1.46 | 0.33 | 0.92
CCN1CCC(CC(=O)Nc2n[nH]c3nnc(-c4cccc(F)c4F)cc23)CC1 | 2.99 | 1.54 | 2.01 | 1.07 | 0.47 | 1.64 | 2.03 | 0.36 | 0.65 | 0.26 | 0.43 | 1.58 | 0.93 | 1.35 | 2.11 | 3.2 | 3.53 | 1.12 | 1.83 | 1.84
COC(=O)c1sc(-n2cnc3cc(OC)c(OC)cc32)cc1OCc1ccccc1C(F)(F)F | 5.96 | 4.17 | 5.73 | 2.01 | 4.24 | 1.58 | 3.35 | -0.14 | 0.19 | 0.1 | 1.93 | 1.69 | 1.32 | 0.68 | 1.38 | 0.27 | 1.3 | 1.77 | 4.5 | 1.2
COc1cc(N2CCN(C(C)C)CC2)ccc1Nc1nc(Nc2ccc(F)cc2C(N)=O)c2cc[nH]c2n1 | 83.9 | 38.8 | 79.8 | 11.5 | 55 | 6 | 25.4 | 5.37 | 5.35 | 1.79 | 23.5 | 4.69 | 29.1 | 22 | 65.3 | 15 | 57 | 8.2 | 43.7 | 14.5
Cc1ccc(O)cc1Nc1ccnc2cc(-c3ccccn3)ccc12 | 34.9 | 5.74 | 18.9 | 3.58 | 1.99 | 1.7 | 3.8 | 1.87 | -2.49 | 0.91 | 3.92 | 2.07 | 0.33 | 1.44 | 0.51 | 0.48 | -0.99 | 1.68 | 2.66 | 0.21
N#Cc1c(NC(=O)c2ccc(F)cc2)sc2c1CCCC2 | 2.16 | 1.7 | 1.92 | 0.21 | 1.54 | -0.45 | 3.35 | 0.52 | 1.79 | 0.43 | 1.82 | 0.42 | 2.62 | 1.41 | 2.35 | 0.9 | 2.51 | -0.44 | 1.7 | -0.96
